# High-throughput results deposited in PubChem BioAssay by several laboratories.
# ALR inh – inhibitors of human sulfhydryl oxidase ALR; purified ALR, DTT oxidation, H2O2 HRP-luminol luminescence; inhibition, % (concentration not given with the values); AID 485317; P55789; 3.8% of 290,000 active;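 active means mean replicate inhibition above about 79%, with every replicate also reaching it, limit read from the data; inconclusive means only one of the two criteria met; inactive means mean below limit and not every replicate reaching it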
# HDAC3 inhib – blocks human histone deacetylase 3; inhibition, % at 8.3 µM; 0.15% of 320,000 active; recombinant HDAC3, fluorogenic peptide/trypsin coupled, fluorescence; AID 2718; in the data active means inhibition above about 26%, passing the limit was not always enough; inconclusive means no clear call, values can overlap the other calls
# NPR2 activator – GC-B (human) receptor activation; HEK293-GC-B cells, CNP EC30, cGMP TR-FRET; 0% at EC30 CNP, 100% saturating CNP; activation, % at 10 µM; 0.11% of 370,000 active; AID 1920062;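 active means activation at 10 µM reaching about 35% in either raw or pattern-adjusted values, limit read from the data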
# GC-A act – GC-A (human) enzyme activation. HEK293 GC-A cells, cGMP TR-FRET, EC30 ANP; 0% at EC30 ANP, 100% saturating ANP. activation, % at 10 µM. 0.14% of 370,000 active. AID 1671463; in the data active means activation above about 40%
# Target sequence (P16066 whole entry, looked up): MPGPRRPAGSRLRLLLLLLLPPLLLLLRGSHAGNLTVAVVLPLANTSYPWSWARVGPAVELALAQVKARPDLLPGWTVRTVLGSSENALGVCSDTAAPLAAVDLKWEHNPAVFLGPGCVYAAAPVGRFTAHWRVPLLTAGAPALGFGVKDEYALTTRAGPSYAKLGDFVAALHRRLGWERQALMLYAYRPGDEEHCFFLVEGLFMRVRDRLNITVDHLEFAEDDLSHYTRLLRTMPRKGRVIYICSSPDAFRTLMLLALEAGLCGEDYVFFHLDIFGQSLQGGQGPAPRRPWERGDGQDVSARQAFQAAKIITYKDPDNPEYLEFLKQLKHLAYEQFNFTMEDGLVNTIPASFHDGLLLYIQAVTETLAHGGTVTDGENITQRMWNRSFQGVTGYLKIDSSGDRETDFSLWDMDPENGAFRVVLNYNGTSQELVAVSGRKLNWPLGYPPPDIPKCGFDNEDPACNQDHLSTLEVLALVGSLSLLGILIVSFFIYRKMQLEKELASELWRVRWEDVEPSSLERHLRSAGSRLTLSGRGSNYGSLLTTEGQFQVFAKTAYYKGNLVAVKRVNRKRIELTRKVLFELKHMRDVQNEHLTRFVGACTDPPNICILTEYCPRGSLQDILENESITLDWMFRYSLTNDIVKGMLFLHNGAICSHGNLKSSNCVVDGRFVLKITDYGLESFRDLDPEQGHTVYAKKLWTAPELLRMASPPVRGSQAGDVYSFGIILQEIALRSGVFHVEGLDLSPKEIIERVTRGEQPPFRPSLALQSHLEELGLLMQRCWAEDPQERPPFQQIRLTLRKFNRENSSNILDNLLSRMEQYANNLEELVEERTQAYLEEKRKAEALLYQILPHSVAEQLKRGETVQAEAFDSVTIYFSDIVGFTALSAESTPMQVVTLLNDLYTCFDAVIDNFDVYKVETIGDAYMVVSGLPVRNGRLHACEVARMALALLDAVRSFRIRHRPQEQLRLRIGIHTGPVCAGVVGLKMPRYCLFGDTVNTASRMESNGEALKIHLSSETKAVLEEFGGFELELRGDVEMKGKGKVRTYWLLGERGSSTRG
# Active calls of the source: *; ? = inconclusive; · = not tested or not shown. Many of the other results were omitted from the sample, so hits are more common in it than they were.
SMILES,ALR inh,HDAC3 inhib,NPR2 activator,GC-A act
O=C(C(=O)N1CCC(Cc2ccccc2)CC1)c1cccc(Br)c1,·,·,2,1
CCN(CC)c1ccc2c(c1)CCCN2,97*,1,·,·
Cc1ccc(/C=N/n2c(-c3ccco3)n[nH]c2=S)cc1,63,5,3,2
COc1cc(-c2nc3cnccn3c2Nc2ccc(C)cc2)ccc1O,99*,2,2,34
CN(C)S(=O)(=O)c1cccc(-c2cn3ccccc3n2)c1,99*,-4,2,6
CC(C)(C)OC(=O)NCCCCCNC(=O)c1[nH]cnc1C(=O)N[C@@H](Cc1ccccc1)C(=O)OC(C)(C)C,0,28*,·,·
Oc1c(Br)cc(/C=N/NC(=S)NCc2ccco2)cc1Br,89*,-2,-2,3
O=C(NCCNC(=O)c1cc(OCC(F)(F)F)ccc1OCC(F)(F)F)Nc1cccc(C(F)(F)F)c1,-9,36*,4,0
COCc1cccc(-c2csc(C(C)(O)c3ccc(OC)cc3)n2)c1 (stereo not given),·,·,4,0
COc1ccc(NC(=O)N2CCC(n3cnc4ccccc43)CC2)cc1,-15,6,-4,0
O=C(O)c1cc(S(=O)(=O)Nc2ccc(N3CCCCC3)cc2)ccc1Cl,98*,-4,3,8
CC(=O)NC1C(=O)N=C(SCC(=O)Nc2ccc(C(F)(F)F)cc2Cl)NC1=O (stereo not given),98*,14,-5,-1
COc1cc(/C=N/NC(=O)C(=O)/C=C2\NC(C)(C)Cc3ccccc32)ccc1O,82*,4,5,-5
CCOC(=O)C(=CNc1ccc(OC)cc1[N+](=O)[O-])C(=O)OCC,·,-4,5,1
CC(C)n1c(/C=C/[C@H](O)C[C@H](O)CC(=O)O)c(-c2ccc(F)cc2)c2ccccc21,99*,-4,·,·
CC(/C=N/n1c(-c2ccccc2)n[nH]c1=S)=C\c1ccco1,?,9,-3,-2
CCn1c(CNc2nc3ccccc3n2C(C)C)nc2ccccc21,98*,3,-5,-5
CCCCOc1ccc(C(=O)NC2CCCCN(Cc3ccc(C)cc3)C2=O)cc1 (stereo not given),·,·,3,5
CCCCN=c1scc(-c2ccc3c(c2)NC(=O)CO3)n1N=C1CCCC1,11,0,-9,-5
O=C(O)c1cccc(N/N=C/c2cccc3ccccc23)c1,99*,-1,-1,-3
O=C1CN(c2ccccc2)C(=S)N1C(=O)c1ccccc1,98*,15,-1,8
Nc1ccc(CCc2ccc(N)cc2)cc1,85*,-2,5,5
CCC(C)NC(=O)CNc1nnnn1-c1ccccc1 (stereo not given),·,·,-8,-4
Oc1c(Cl)cc(Cl)cc1CNc1nc2ccccc2[nH]1,99*,-9,-5,-6
COc1cccc(/C=C2/C(=O)NN(c3ccccc3)C2=O)c1,?,0,9,19
SMILES,ALR inh,HDAC3 inhib,NPR2 activator,GC-A act
FC(F)(F)c1ccc(Cl)c(-n2c(-c3cc(C4CC4)[nH]n3)n[nH]c2=S)c1,78*,7,-5,-6
O=C(COC(=O)COc1ccccc1)Nc1ncc([N+](=O)[O-])s1,96*,0,-3,-5
COc1ccc(-c2cc(N)n(S(=O)(=O)c3ccc(C)cc3)n2)c(OC)c1,99*,8,-3,1
COC(=O)CCCC(=O)OC,·,·,-3,2
COc1ccc(C2Nc3ccccc3NC3=C2C(=O)CC(C)(C)C3)c(OC)c1OC (stereo not given),98*,4,5,-3
O=C(Cc1ccc(NC(=O)C2CCN(C(=O)c3ccccc3)CC2)cc1)Nc1ccc(C(=O)N2CCOCC2)cc1,·,·,0,0
CCN(CC)c1nc(Nc2ccc(Cl)cc2)nc(OCC#N)n1,-10,32*,11,6
CCOC(=O)c1cc(C#N)c(SCC(=O)Nc2ccc(C(C)=O)cc2)[nH]c1=O,99*,·,-6,-1
N#Cc1ccc(CSC2=NCCN2)cc1,99*,0,-1,5
COC(=O)CCC(=O)OC1(C)C(=O)C=C2C=C(C3CC3)OC=C2C1=O (stereo not given),·,-3,·,·
CC(C)Cn1c(N)c(C(=O)COC(=O)/C=C/c2ccccc2)c(=O)n(C)c1=O,3,·,-2,3
CCOC(=O)N1CCC(NC(=O)CSCc2nc(-c3ccc(OC)cc3)oc2C)CC1,86*,-8,1,-1
O=C(O)c1cccc(S(=O)(=O)Nc2ccc(N3CCCCC3)cc2)c1,99*,-1,0,-2
CCOC(=O)c1ccc(NC(=O)C2CCCN(S(=O)(=O)c3cnc[nH]3)C2)cc1 (stereo not given),95*,-1,-2,1
CCOC(=O)CSc1nc2ccccc2c(=O)n1C1CCCC1,-7,-5,4,-4
O=c1c(-c2ccco2)[n+]([O-])c2ccccc2n1OCc1c(F)cccc1F,50,4,-1,2
CCCCc1ccc(Nc2nc(CCC)cc(=O)[nH]2)cc1,-5,1,3,-5
O=C(O)c1ccc2c(=O)n3c(nc2c1)/C(=C/c1cccc(Cl)c1Cl)CCCC3,97*,-2,0,3
CCCCC(=O)Nc1ccccc1C(=O)OCC(=O)c1ccc2c(c1)OCCO2,-2,4,-1,-18
COc1ccccc1/C=N/NC(=O)c1ccc(=O)n(C)c1,-3,8,0,-1
Cc1nc(SCC(=O)N2CCN(c3ccccc3)CC2)n[nH]1,99*,5,-1,0
COc1ccc(/C=N/NC(=O)CNC(=O)c2ccc3c(c2)OCCO3)cc1OC,-4,5,10,1
Cc1ccc(NC(=O)CSc2nc(N)cc(=O)[nH]2)cc1Cl,95*,0,-4,-1
CC(C)CNC(=O)c1ccccc1NC(=O)CN(c1ccccc1)S(=O)(=O)N(C)C,-4,-6,0,-6
Cn1c(O)c(N=NC(=O)CNC(=O)/C=C/c2ccccc2)c2ccccc21,2,9,-2,5
SMILES,ALR inh,HDAC3 inhib,NPR2 activator,GC-A act
N#CCC(=O)Nc1ccc(C(=O)OCC(=O)NC(=O)Nc2ccc3c(c2)OCCO3)cc1,99*,1,-4,2
COC(=O)c1c(N)sc2c1CC(C)(C)OC2,98*,-7,2,-4
Cc1cc(NC(=O)C(C)SCC(=O)N(Cc2ccccc2)c2ccccc2)no1 (stereo not given),1,1,-6,-12
COc1cc(-c2c(NC(=O)c3ccco3)oc3ccccc3c2=O)cc(OC)c1OC,·,6,5,0
Cc1ccc(-c2nc(SCC(=O)NCCN3C(=O)CSC3=O)[nH]c2-c2ccc(C)cc2)cc1,88*,14,·,·
COc1cccc(-c2nn3c(-c4ccco4)nnc3s2)c1,94*,6,-1,2
COC(=O)/C=C1/S/C(=N/NC(=O)c2ccccc2OC)NC1=O,97*,4,-6,0
CCN(C(=O)CSc1ccc2c(c1)OCCO2)C1CCS(=O)(=O)C1 (stereo not given),92*,-1,7,3
